# Data: PubChem BioAssay (EPA / NIEHS)
# Inconclusive results are not listed. Active and inactive are the calls of the source. How the source made its calls: active means hit-call score of the fitted dose curve at least 0.9, where 1 is the maximum; inconclusive means response in the unintended direction; inactive means score below 0.9.
# Columns and labels:
# [1] = TOX21_p53_BLA_p2_viability: Viability Assessment in the Tox21 HCT-116 p53 Agonism Beta-lactamase Assay, Phase 2 (AID 2283591);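 further: actives lower the ATP signal meaning cytotoxicity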
# Outline: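 HCT-116 p53-bla cells (4000/well) rested 5 h at 37C, then received compounds in DMSO (217-fold dilution) for 16 h at 37C, 5% CO2. After the CCF4 read, CellTiter-Glo was added; ATP luminescence was read after 30 min at room temperature.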
# [2] = biological target: Cellular tumor antigen p53 (Homo sapiens) (UniProt P04637); test: TOX21_p53_BLA_p2_ratio: Tox21 HCT-116 p53 Agonism Beta-lactamase Assay, Ratio, Phase 2 (AID 2283592)
# Outline: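 First, HCT116 reporter cells settle for 5 h at 37C. Next, DMSO compound solutions are pinned in (217-fold dilution) and left 16 h. Finally, CCF4-AM substrate is loaded 2 h at room temperature and the 460/530 nm ratio read.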
# [3] = TOX21_p53_BLA_p3_viability: Viability Assessment in the Tox21 HCT-116 p53 Agonism Beta-lactamase Assay, Phase 3 (AID 2283593);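 further: cells exposed to compound for 16 h before reading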
# Outline: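 HCT-116 cells (4000/well) rested 5 h at 37C, then got DMSO compounds by pin tool (217-fold dilution) for 16 h at 37C, 5% CO2. After the bla read, CellTiter-Glo was added and luminescence read at 30 min, room temperature.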
# [4] = TOX21_p53_BLA_p4_viability: Viability Assessment in the Tox21 HCT-116 p53 Agonism Beta-lactamase Assay, Phase 4 (AID 2283597);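 further: hits lower the luminescence signal meaning cytotoxicity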
# Outline: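 4000 HCT116 cells per well; 5 h attachment; compounds from DMSO, 217-fold dilution; 16 h at 37C. Then CCF4-AM, 2 h RT, followed by CellTiter-Glo, 30 min RT, luminescence. Decrease = cytotoxicity.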
# [5] = TOX21_p53_BLA_p5_viability: Viability Assessment in the Tox21 HCT-116 p53 Agonism Beta-lactamase Assay, Phase 5 (AID 2283600)
# Outline: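 Decreased CellTiter-Glo luminescence denotes lost viability. Exposure: 16 h at 37C, 5% CO2, with compounds from DMSO stocks diluted 217-fold in wells of 4000 cells.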
# [6] = biological target: Cellular tumor antigen p53 (Homo sapiens) (UniProt P04637); test: TOX21_p53_BLA_p4_ratio: Tox21 HCT-116 p53 Agonism Beta-lactamase Assay, Ratio, Phase 4 (AID 2283601)
# Outline: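 HCT116 cells carrying an inducible beta-lactamase reporter were plated at 4000 cells/well, rested 5 h, then exposed to compounds in DMSO (217-fold dilution) for 16 h at 37C. CCF4-AM substrate was loaded 2 h at room temperature; 460/530 nm emission ratio scored gain-of-signal versus DMSO.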
# [7] = biological target: Cellular tumor antigen p53 (Homo sapiens) (UniProt P04637); test: TOX21_p53_BLA_p5_ratio: Tox21 HCT-116 p53 Agonism Beta-lactamase Assay, Ratio, Phase 5 (AID 2283599)
# Outline: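 HCT-116 cells carrying a p53-inducible beta-lactamase reporter were seeded at 4000 cells/well and dosed after 5 h with compound in DMSO (217-fold dilution). After 16 h at 37C, CCF4-AM substrate was added for 2 h, and the 460/530 nm emission ratio was scored as gain-of-signal versus DMSO.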
# [8] = biological target: Thyroid hormone receptor alpha (Rattus norvegicus) + Thyroid hormone receptor beta (Rattus norvegicus) (UniProt P18113+P63059); test: TOX21_TR_LUC_GH3_Antagonist_Followup: Tox21 GH3 Thyroid Hormone Receptor Antagonism Luciferase Follow-Up Assay (AID 2283942)
# Outline: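 In a GH3 luciferase reporter line, test chemicals spanning 92 uM to 5nM final are co-incubated 24 h with 1.0 nM T3. Activity is expressed as relative luminescence units and analysed relative to DMSO.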
# [9] = biological target: THRA (gene 7067) (UniProt P10827); test: TOX21_TRA_COA_Antagonist_Followup_ratio: Tox21 Thyroid Hormone Receptor alpha Antagonism through Coactivator Recruitment Follow-Up Assay, Ratio (AID 2283953)
# Outline: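 GST-TRα LBD 2.5 nM, BSA 0.10%, + cpd; then FITC-SRC-2 peptide 200 nM + Tb-anti-GST Ab 2 nM. TR-FRET ratio 520/495 nm. Norm: DMSO = 0%, T3 = 100%.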
# [10] = biological target: THRB (gene 7068) (UniProt P10828); test: TOX21_TRB_BLA_Antagonist_Followup_ratio: Tox21 Thyroid Hormone Receptor beta Antagonism Beta-lactamase (BLA) Follow-Up Assay, Ratio (AID 2283958)
# Outline: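 Beta-lactamase reporter ratio (460/530 nm, CCF4-AM substrate, 2 h room temperature) was read in TRb-bla HEK293T cells after 18 h compound treatment (11 concentrations, triplicate) at 37C in 2% charcoal-stripped FBS medium. Loss of signal fitted against DMSO.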
# [11] = TOX21_TRB_BLA_Antagonist_Followup_viability: Viability Assessment in the Tox21 Thyroid Hormone Receptor beta Antagonism Beta-lactamase (BLA) Follow-Up Assay (AID 2283961)
# Outline: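 HEK293T cells with GAL4-human TRβ LBD and UAS-bla reporter, 3,000 cells/well in 2% charcoal-stripped FBS medium; 11-point concentrations in triplicate, 18 h at 37C. Viability from ATP by CellTiter-Glo luminescence, 30 min RT, same plates.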
# [12] = biological target: THRB (gene 7068) (UniProt P10828); test: TOX21_TRB_COA_Antagonist_Followup_ratio: Tox21 Thyroid Hormone Receptor beta Antagonism through Coactivator Recruitment Follow-Up Assay, Ratio (AID 2283967)
# Outline: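 Coactivator (SRC-2) recruitment to purified GST-TRβ ligand-binding domain is monitored by terbium-to-fluorescein energy transfer, emission ratio 520:495 nm. DMSO wells define 0% and T3 wells 100% activity.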
# [13] = TOX21_PR_BLA_Followup_Agonist_viability: Viability Assessment in the Tox21 HEK293 Progesterone Receptor (PR) Agonism Beta-lactamase Follow-Up Assay (AID 2283935);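 further: signal loss means lower viability so actives are cytotoxic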
# Outline: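 Run multiplexed with the beta-lactamase FRET read, this endpoint measures ATP by CellTiter-Glo luminescence (30 min, room temperature). PR-UAS-bla HEK293T cells received compound 6 hr after plating and were then incubated 16 hr at 37C in 2% stripped serum.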
# [14] = TOX21_PR_BLA_Followup_Antagonist_viability: Viability Assessment in the Tox21 HEK293 Progesterone Receptor (PR) Antagonism Beta-lactamase Follow-Up Assay (AID 2283936);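 further: cells exposed to compound with R5020 agonist for 16 h; hits lower the luminescence signal meaning cytotoxicity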
# Outline: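 PR-UAS-bla HEK293T cells in medium with 2% charcoal-stripped FBS were treated with compounds plus R5020 for 16 hr at 37C. After the beta-lactamase read, CellTiter-Glo was added to the same wells and luminescence read after 30 min at room temperature.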
# [15] = TOX21_PR_LUC_Followup_Antagonist_viability: Viability Assessment in the Tox21 HEK293 Progesterone Receptor (PR) Antagonism Luciferase Follow-Up Assay (AID 2283940)
# Outline: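 Viability counter-readout: cellular ATP measured by luciferase luminescence after 16 h compound exposure at 37C of HEK293-PR-A-luc cells, which had been cultured in charcoal-stripped serum and seeded 5 h beforehand.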
# [16] = TOX21_PR_LUC_Followup_Agonist_viability: Viability Assessment in the Tox21 HEK293 Progesterone Receptor (PR) Agonism Luciferase Follow-Up Assay (AID 2283941);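 further: loss of signal means cytotoxicity so actives lower viability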
# Outline: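 Cytotoxicity counter-readout in the PR-A luciferase reporter line HEK293, with 16 h compound exposure at 37C after cells were cultured in charcoal-stripped serum. Cellular ATP quantified by CellTiter-Glo luminescence.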
# Chain of Cellular tumor antigen p53 (Homo sapiens) (P04637 whole entry, looked up): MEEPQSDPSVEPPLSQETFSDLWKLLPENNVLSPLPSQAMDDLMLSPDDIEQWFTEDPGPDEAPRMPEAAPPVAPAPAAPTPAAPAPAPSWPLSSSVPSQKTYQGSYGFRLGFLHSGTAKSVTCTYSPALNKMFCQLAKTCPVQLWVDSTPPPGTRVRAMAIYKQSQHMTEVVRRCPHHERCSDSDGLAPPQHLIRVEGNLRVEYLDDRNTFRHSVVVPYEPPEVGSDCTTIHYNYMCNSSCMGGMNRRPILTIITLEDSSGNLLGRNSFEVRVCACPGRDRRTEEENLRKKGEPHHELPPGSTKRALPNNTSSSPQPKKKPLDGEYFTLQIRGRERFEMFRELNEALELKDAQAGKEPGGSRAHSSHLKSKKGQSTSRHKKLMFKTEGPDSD
# Chain of THRB (gene 7068) (P10828 whole entry, looked up, the tested form may be a part): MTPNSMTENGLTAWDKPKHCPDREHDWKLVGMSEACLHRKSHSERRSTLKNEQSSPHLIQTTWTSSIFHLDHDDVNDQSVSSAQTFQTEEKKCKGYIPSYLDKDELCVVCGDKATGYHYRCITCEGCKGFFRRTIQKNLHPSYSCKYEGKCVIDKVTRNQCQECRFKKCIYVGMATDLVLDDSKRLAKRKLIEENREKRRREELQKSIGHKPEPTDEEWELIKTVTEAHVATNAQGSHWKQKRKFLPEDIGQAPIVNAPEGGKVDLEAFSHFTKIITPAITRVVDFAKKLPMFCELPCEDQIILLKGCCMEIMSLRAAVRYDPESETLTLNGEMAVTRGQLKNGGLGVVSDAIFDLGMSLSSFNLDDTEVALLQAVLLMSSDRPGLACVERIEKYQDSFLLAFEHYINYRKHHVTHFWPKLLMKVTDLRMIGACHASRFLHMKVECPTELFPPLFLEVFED
# Chain of THRA (gene 7067) (P10827 whole entry, looked up, the tested form may be a part): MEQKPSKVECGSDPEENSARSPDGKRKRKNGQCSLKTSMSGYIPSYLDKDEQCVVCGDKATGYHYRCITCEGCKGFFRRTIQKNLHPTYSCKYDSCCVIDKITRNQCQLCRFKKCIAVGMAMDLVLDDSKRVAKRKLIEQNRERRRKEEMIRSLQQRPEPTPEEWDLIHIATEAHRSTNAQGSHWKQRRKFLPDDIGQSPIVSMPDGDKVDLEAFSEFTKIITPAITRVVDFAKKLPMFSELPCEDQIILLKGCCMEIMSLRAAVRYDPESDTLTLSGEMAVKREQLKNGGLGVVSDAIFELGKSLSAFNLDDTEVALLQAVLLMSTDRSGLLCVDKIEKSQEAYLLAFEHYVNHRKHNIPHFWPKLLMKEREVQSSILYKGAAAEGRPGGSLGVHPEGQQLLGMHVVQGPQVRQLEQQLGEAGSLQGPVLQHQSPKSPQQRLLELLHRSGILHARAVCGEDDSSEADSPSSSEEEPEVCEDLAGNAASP
smiles,measurement,setting,value
CCN(CC)c1ccc2c(-c3ccc(S(=O)(=O)O)cc3S(=O)(=O)[O-])c3ccc(=[N+](CC)CC)cc-3oc2c1,outcome,[1],inactive
same,outcome,[2],inactive
same,outcome,[3],inactive
same,outcome,[4],inactive
same,outcome,[5],inactive
same,outcome,[6],inactive
Cc1c(Nc2ncccc2C(=O)O)cccc1C(F)(F)F,outcome,[1],inactive
same,outcome,[2],inactive
same,outcome,[3],inactive
same,outcome,[4],inactive
same,outcome,[7],inactive
same,outcome,[5],inactive
same,outcome,[6],inactive
same,outcome,[8],inactive
same,outcome,[9],inactive
same,outcome,[10],inactive
same,outcome,[11],inactive
same,outcome,[12],inactive
CN1CCC(OC(=O)C(Oc2ccc(Cl)cc2)Oc2ccc(Cl)cc2)CC1,outcome,[1],inactive
same,outcome,[2],inactive
same,outcome,[3],inactive
same,outcome,[4],inactive
same,outcome,[7],inactive
same,outcome,[6],inactive
O=c1cc[nH]c(=O)[nH]1,outcome,[1],inactive
same,outcome,[2],inactive
same,outcome,[3],inactive
same,outcome,[4],inactive
same,outcome,[5],inactive
same,outcome,[6],inactive
CCN(CC)Cc1cc(Nc2ccnc3cc(Cl)ccc23)ccc1O,outcome,[1],inactive
same,outcome,[2],inactive
same,outcome,[3],inactive
same,outcome,[4],inactive
same,outcome,[5],inactive
same,outcome,[6],inactive
CC[C@H]1OC(=O)[C@H](C)[C@@H](O[C@H]2C[C@@](C)(OC)[C@@H](O)[C@H](C)O2)[C@H](C)[C@@H](O[C@@H]2O[C@H](C)C[C@H](N(C)C)[C@H]2O)[C@](C)(O)C[C@@H](C)CN(C)[C@H](C)[C@@H](O)[C@]1(C)O,outcome,[1],inactive
same,outcome,[2],inactive
same,outcome,[3],inactive
same,outcome,[4],inactive
same,outcome,[5],inactive
same,outcome,[6],inactive
CNCCC=C1c2ccccc2CCc2ccccc21,outcome,[1],inactive
same,outcome,[2],inactive
same,outcome,[3],inactive
same,AC50,[4],35.8 µM (active)
same,outcome,[5],inactive
same,outcome,[6],inactive
CCN(CC)CCNC(=O)c1ccc(NS(C)(=O)=O)cc1,outcome,[1],inactive
same,outcome,[2],inactive
same,outcome,[3],inactive
same,outcome,[4],inactive
same,outcome,[5],inactive
CC(C)CCCCCCN,outcome,[1],inactive
same,outcome,[2],inactive
same,outcome,[3],inactive
same,outcome,[4],inactive
same,outcome,[5],inactive
CCN1CCC[C@H]1CNC(=O)c1cc(S(N)(=O)=O)ccc1OC,outcome,[1],inactive
same,outcome,[2],inactive
same,outcome,[3],inactive
same,outcome,[4],inactive
same,outcome,[5],inactive
same,outcome,[6],inactive
C=C[C@]1(C)C[C@@H](OC(=O)CSCCN(CC)CC)[C@]2(C)[C@H](C)CC[C@]3(CCC(=O)[C@H]32)[C@@H](C)[C@@H]1O,outcome,[1],inactive
same,outcome,[2],inactive
same,outcome,[3],inactive
same,outcome,[4],inactive
same,outcome,[5],inactive
CC(C)(Oc1ccc(C2CCCc3ccccc32)cc1)C(=O)O (stereo unspecified),outcome,[1],inactive
same,outcome,[2],inactive
same,outcome,[3],inactive
same,outcome,[4],inactive
same,outcome,[5],inactive
C=CCN1C[C@H](C(=O)N(CCCN(C)C)C(=O)NCC)C[C@@H]2c3cccc4[nH]cc(c34)C[C@H]21,outcome,[1],inactive
same,outcome,[2],inactive
same,outcome,[3],inactive
same,outcome,[4],inactive
same,outcome,[5],inactive
same,outcome,[6],inactive
CCOC(=O)[C@H](CCc1ccccc1)N[C@@H](C)C(=O)N(CC(=O)O)C1Cc2ccccc2C1,outcome,[1],inactive
same,outcome,[2],inactive
same,outcome,[3],inactive
same,AC50,[4],7.13 µM (active)
same,outcome,[5],inactive
same,outcome,[6],inactive
Oc1ccc2c(c1)OCO2,outcome,[1],inactive
same,outcome,[2],inactive
same,outcome,[3],inactive
same,outcome,[4],inactive
same,outcome,[5],inactive
same,outcome,[6],inactive
CCOC(C)(C)C,outcome,[1],inactive
same,outcome,[2],inactive
same,outcome,[3],inactive
same,outcome,[4],inactive
same,outcome,[5],inactive
same,outcome,[6],inactive
C=CCONC(CCC)=C1C(=O)CC(C)(C)C(C(=O)OC)=C1O,outcome,[1],inactive
same,outcome,[2],inactive
same,outcome,[3],inactive
same,outcome,[4],inactive
same,outcome,[7],inactive
same,outcome,[6],inactive
C[C@]12CCC(=O)C=C1[C@@H]1C[C@@H]1[C@H]1[C@@H]3[C@@H]4C[C@@H]4[C@@]4(CCC(=O)O4)[C@@]3(C)CC[C@@H]12,outcome,[1],inactive
same,AC50,[2],43.4 µM (active)
same,outcome,[3],inactive
same,outcome,[4],inactive
same,outcome,[7],inactive
same,outcome,[5],inactive
same,outcome,[13],inactive
same,outcome,[14],inactive
same,outcome,[15],inactive
same,outcome,[16],inactive
O=[N+]([O-])c1ccc(CCO)cc1,outcome,[1],inactive
same,outcome,[2],inactive
same,outcome,[3],inactive
same,outcome,[4],inactive
same,outcome,[7],inactive
same,outcome,[6],inactive
CC(=O)[C@H]1CC[C@H]2[C@@H]3C=CC4=CC(=O)CC[C@@]4(C)[C@@H]3CC[C@]12C,outcome,[1],inactive
same,outcome,[2],inactive
same,outcome,[3],inactive
same,outcome,[4],inactive
same,outcome,[7],inactive
same,outcome,[5],inactive
same,outcome,[6],inactive
same,outcome,[8],inactive
same,outcome,[9],inactive
same,outcome,[12],inactive
O=C(c1ccccc1)c1ccc2n1CCC2C(=O)O (stereo unspecified),outcome,[1],inactive
same,outcome,[2],inactive
same,outcome,[3],inactive
same,outcome,[4],inactive
same,outcome,[7],inactive
same,AC50,[6],43.6 µM (active)
O=C(Nc1ccccc1)Nc1ccccc1,outcome,[1],inactive
same,outcome,[2],inactive
same,outcome,[3],inactive
same,outcome,[4],inactive
same,outcome,[5],inactive
O=C(O)c1ccc2cc(O)ccc2c1,outcome,[1],inactive
same,outcome,[2],inactive
same,outcome,[3],inactive
same,outcome,[4],inactive
same,outcome,[7],inactive
same,outcome,[6],inactive
CCC(=O)c1ccc2c(c1)N(CCCN1CCN(CCO)CC1)c1ccccc1S2,outcome,[1],inactive
same,outcome,[2],inactive
same,outcome,[3],inactive
same,AC50,[4],33.3 µM (active)
same,outcome,[5],inactive
same,outcome,[6],inactive
CCCc1cc(C(N)=S)ccn1,outcome,[1],inactive
same,outcome,[2],inactive
same,outcome,[3],inactive
same,outcome,[4],inactive
same,outcome,[5],inactive
NC(=O)COCCN1CCN(C(c2ccccc2)c2ccc(Cl)cc2)CC1 (stereo unspecified),outcome,[1],inactive
same,outcome,[2],inactive
same,outcome,[3],inactive
same,outcome,[4],inactive
same,outcome,[5],inactive
same,outcome,[6],inactive
C1CC(COCC2CO2)CCC1COCC1CO1 (stereo unspecified),outcome,[1],inactive
same,outcome,[2],inactive
same,outcome,[3],inactive
same,outcome,[4],inactive
same,outcome,[7],inactive
same,outcome,[6],inactive
COC(=O)[C@H]1[C@H]2C[C@@H]3c4[nH]c5cc(OC)ccc5c4CCN3C[C@H]2C[C@@H](OC(=O)/C=C/c2cc(OC)c(OC)c(OC)c2)[C@@H]1OC,outcome,[1],inactive
same,outcome,[2],inactive
same,outcome,[3],inactive
same,outcome,[4],inactive
same,outcome,[5],inactive
same,outcome,[6],inactive
